Over roughly 33,000 sequences, “e-score” has its median near -0.037; the highest 2% begin near 0.34. The sample as a whole holds a higher share of the highest values than the screen did.
Each sequence was assayed against T1, GST-Rok (full length) (Bacillus subtilis subsp. subtilis str. …, UniProt O34857 1-191) (assay: protein binding microarray; Rok is a gene silencer of Bacillus subtilis; high values mean tight binding). Conditions: protein: recombinant; tags: GST (pTH5325, pDEST15-Magic modified); dsDNA, one strand shown.
T1 sequence: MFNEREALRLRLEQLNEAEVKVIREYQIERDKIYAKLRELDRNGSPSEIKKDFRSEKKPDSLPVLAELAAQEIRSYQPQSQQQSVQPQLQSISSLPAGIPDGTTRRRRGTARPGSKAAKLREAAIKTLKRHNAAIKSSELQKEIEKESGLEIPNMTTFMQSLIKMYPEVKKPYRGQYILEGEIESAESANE
Method in brief: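 Every oligonucleotide joins a 25-mer constant primer to a 35-mer variable part drawn from a de Bruijn sequence of order 10, so each non-palindromic 8-mer appears at least 32 times and each palindromic 8-mer 16 times. The preference for every 8-mer is reported as a unitless, rank-based enrichment score (E-score). This score spans 0.5 for the most favored 8-mer to −0.5 for the most disfavored.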

| Sequence | binding signal [E-score] |
| --- | --- |
| AGTTCTAC | 0.383 |
| GCTATTAC | 0.269 |
| TAACTAAA | 0.151 |
| ATAGACTA | 0.186 |
| TGTAGTAA | 0.349 |
| CCTATAGA | 0.0582 |
| AACTATTC | 0.315 |
| AGTGACAT | 0.101 |
| ACATGTAG | 0.338 |
| GACTAGTA | 0.365 |
| TAGTAACA | 0.366 |
| GAATCTAC | 0.425 |
| CACAGTAG | 0.0684 |
| ATACTATA | 0.396 |
| GCAATCTA | 0.361 |
| AGATTTTA | 0.294 |
| CAAGCAGC | -0.0674 |
| CGCTAGTA | 0.31 |
| GCGGTATA | 0.347 |
| TACTAATA | 0.346 |
| CTACCTAA | 0.22 |
| AAATGTAA | 0.389 |
| TAGCTTCA | 0.13 |
| CACTTTAG | -0.146 |
| ACCTACAT | 0.271 |
| AAAGGTTG | -0.0391 |

| Sequence | binding signal [E-score] |
| --- | --- |
| ACGTCACA | -0.0872 |
| CCTATATA | 0.123 |
| GAAATCTA | 0.345 |
| GGTAGCGA | 0.0576 |
| AGTAGATG | 0.283 |
| GGTAAAAA | 0.349 |
| AAATAGCA | 0.0964 |
| AGGATCAC | -0.0581 |
| ATATAAAG | 0.17 |
| CATATGTA | 0.338 |
| CTTATAGA | 0.112 |
| ACCTTACT | 0.101 |
| GACATATA | 0.277 |
| AGCGCTAT | -0.0624 |
| CACTATTA | 0.268 |
| AAGCAGAA | 0.142 |
| AATGTTGT | 0.154 |
| AAATATAG | 0.317 |
| ATTAGGCC | -0.131 |
| AGGAGTCC | -0.0508 |
| AATAATGC | 0.352 |
| ACTAATTG | 0.184 |
| CTTCACAA | 0.035 |
| AAATTAAA | 0.166 |
| ATTCCTAC | 0.201 |
| GCAGTAGA | 0.342 |

| Sequence | binding signal [E-score] |
| --- | --- |
| CCCTTTTA | -0.102 |
| ATTGTACG | 0.266 |
| CAGTAGGC | -0.157 |
| ATTATAAA | 0.157 |
| CCAGTATA | 0.235 |
| AGTAACTA | 0.421 |
| ATATTTGC | 0.285 |
| TCACAGAA | 0.0426 |
| AGCTACCG | 0.309 |
| CTAATTAC | 0.329 |
| ATATTAAC | 0.298 |
| GATTCACA | 0.0605 |
| CATAATTC | 0.126 |
| AAGTAATA | 0.275 |
| ACTATTGG | 0.208 |
| AATGGGAG | -0.0919 |
| ACTAACTC | 0.12 |
| CAATTTAA | 0.152 |
| ATAGAGAT | 0.0483 |
| CCTACCTC | 0.0499 |
| ACAAATTG | -0.0361 |
| ATAGAATC | 0.254 |
| GTGGCCAC | -0.123 |
| GCCGTGAC | -0.176 |
| CCACTACA | 0.0814 |
| AAGTGGTC | -0.0764 |

| Sequence | binding signal [E-score] |
| --- | --- |
| ATACTAAC | 0.199 |
| TCAAGTAA | 0.154 |
| AATCATTA | 0.158 |
| CAATAATC | 0.0735 |
| AGTAGGTC | 0.069 |
| CTATTTAC | 0.342 |
| GCTACTAC | 0.198 |
| CACGGTAG | 0.264 |
| ATAGCCTC | -0.165 |
| GTATCCTA | 0.13 |
| CACCTAAA | 0.131 |
| ACCTAGAC | 0.0548 |
| CACTAGTA | 0.205 |
| AGGTAGTG | 0.0916 |
| ACTAACTG | 0.163 |
| AGCGCTGG | -0.124 |
| CAAGGTCG | -0.126 |
| ACATAGAG | 0.00988 |
| AATATACC | 0.394 |
| AAATATCT | 0.355 |
| AGCATTAT | 0.255 |
| CGTTACAA | 0.151 |
| AGTTCGTC | 0.0184 |
| CCGTACCG | -0.185 |
| ATAAACTC | 0.15 |
| GATAGAAC | 0.278 |

| Sequence | binding signal [E-score] |
| --- | --- |
| CTCTCTAC | 0.0296 |
| CATAGCCG | -0.0675 |
| TAAAGCCA | -0.0305 |
| ACAATGAC | 0.00584 |
| ATACAAAA | 0.278 |
| CTTATTTA | 0.148 |
| TGCAGTAA | 0.194 |
| CTTTCTAA | 0.162 |
| CACATACA | 0.167 |
| ACCAGTAT | 0.255 |
| TAGCCCAA | -0.0264 |
| CAACGAGC | -0.148 |
| ATATTATG | 0.111 |
| AAGTACTC | 0.165 |
| AGCAAAAG | -0.151 |
| ACGAAACT | 0.337 |
| ATTAACCG | 0.0492 |
| ACTAGAAA | 0.344 |
| CGGTAGTA | 0.342 |
| GTGACGGA | -0.136 |
| AATAACTA | 0.341 |
| CGTAGGCC | -0.17 |
| ACAGAAGG | -0.105 |

From paper PMC6212790, “How bacterial xenogeneic silencer rok distinguishes foreign from self DNA in its resident genome”
